Screens: PubChem BioAssay, National Center for Advancing Translational Sciences (NCATS)
A selection: hits, their analogues and other compounds. The true share with any hit is near 1.2%.
KCNH2 3.1 inh: KCNH2 3.1 (human) potassium channel inhibition; U2OS KCNH2 3.1, thallium flux FluxOr; stronger effect = lower value; activity change, % (tested at about 1.8 µM); 340,000 tested, 0.95% active; AID 720553;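 active means maximum activity change below -70%; inconclusive means maximum activity change from -70% to -50%; inactive means maximum activity change above -50%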;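 further: thallium influx rate constant from kinetic fluorescence after stimulation buffer; on the % scale 0 is the no-effect control and ±100 the full control effect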
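Channel expression came from 3.1 mutant virus (1.77 x 10^8 /mL) applied to suspended U2OS cells for 4 h. Flux was tracked with FluxOr dye plus Red40 quencher, and kinetic rate constants normalized to controls.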
TRPV1 ag: activates the human vanilloid receptor TRPV1 | TRPV1-expressing cells, Fluo-8 calcium influx, agonist mode | activation, % at 8.33 µM | 320,000 tested, 0.19% active; in the data active means activation above about 80%; inconclusive means between about 30% and that limit; further: 0% is about no effect
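TRPV1-expressing cells were cultured overnight at 35.5C and loaded with Fluo-8 calcium dye for 40 to 90 min at room temperature. After a 10 s baseline, compound was added and calcium influx was read kinetically for 3 min (ex 480/em 520 nm).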
TRPV1 PAM: human TRPV1 potentiation. Q8NER1. TRPV1-expressing cells, Fluo-8 calcium influx, capsaicin EC20 potentiation. potentiation, % at 8.33 µM. 320,000 tested, 0.02% active. AID 540277; in the data active means potentiation above about 80%; inconclusive means between about 30% and that limit; further: 0% is about no effect
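TRPV1-expressing cells were cultured overnight at 35.5C and loaded with Fluo-8 calcium dye for 40 to 90 min at room temperature. After a 10 s baseline, compound was added and calcium influx was read kinetically for 3 min (ex 480/em 520 nm).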
KCNH2 WT inh: blocks the wildtype human KCNH2 potassium channel; AID 720551; U2OS, BacMam KCNH2, thallium flux FluxOr; stronger effect = lower value; Q12809; activity change, % at 1.84 µM; 340,000 tested, 0.37% active;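 active means maximum activity change below -70%; inconclusive means maximum activity change between -70% and -50%; inactive means maximum activity change above -50%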; further: on the % scale 0 is the no-effect control and ±100 the full control effect
Target sequence (Q12809 whole entry, looked up): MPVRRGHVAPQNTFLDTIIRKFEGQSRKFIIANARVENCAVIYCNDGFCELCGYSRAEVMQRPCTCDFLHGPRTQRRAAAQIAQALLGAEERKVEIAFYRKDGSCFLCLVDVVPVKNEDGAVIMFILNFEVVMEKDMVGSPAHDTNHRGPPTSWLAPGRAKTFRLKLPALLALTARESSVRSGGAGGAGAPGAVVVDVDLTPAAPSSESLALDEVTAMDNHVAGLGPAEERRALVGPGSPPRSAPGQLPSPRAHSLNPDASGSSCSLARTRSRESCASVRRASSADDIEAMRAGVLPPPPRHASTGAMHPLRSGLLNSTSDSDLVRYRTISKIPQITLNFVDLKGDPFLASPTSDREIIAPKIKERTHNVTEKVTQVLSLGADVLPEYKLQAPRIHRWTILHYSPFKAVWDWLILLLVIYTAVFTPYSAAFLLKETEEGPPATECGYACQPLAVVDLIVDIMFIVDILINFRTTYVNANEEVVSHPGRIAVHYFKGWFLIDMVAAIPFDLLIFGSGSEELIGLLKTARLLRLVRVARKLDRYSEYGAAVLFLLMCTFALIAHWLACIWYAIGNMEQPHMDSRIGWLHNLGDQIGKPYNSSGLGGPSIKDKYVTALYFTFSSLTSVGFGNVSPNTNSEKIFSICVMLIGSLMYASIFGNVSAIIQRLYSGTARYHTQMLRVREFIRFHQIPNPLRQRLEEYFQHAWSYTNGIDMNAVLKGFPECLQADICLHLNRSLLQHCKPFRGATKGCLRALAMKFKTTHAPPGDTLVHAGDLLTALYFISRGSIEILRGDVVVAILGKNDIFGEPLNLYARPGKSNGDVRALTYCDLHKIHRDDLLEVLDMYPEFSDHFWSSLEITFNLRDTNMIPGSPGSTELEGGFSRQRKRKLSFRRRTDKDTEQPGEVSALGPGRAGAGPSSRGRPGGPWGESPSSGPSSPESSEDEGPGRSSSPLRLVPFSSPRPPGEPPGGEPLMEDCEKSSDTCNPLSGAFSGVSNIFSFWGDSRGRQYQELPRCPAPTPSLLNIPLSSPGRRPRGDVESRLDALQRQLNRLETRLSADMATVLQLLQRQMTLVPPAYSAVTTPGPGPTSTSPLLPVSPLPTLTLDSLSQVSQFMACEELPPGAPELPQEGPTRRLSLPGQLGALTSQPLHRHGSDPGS
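U2OS cells transduced with wild-type KCNH2 virus are loaded with FluxOr dye for 45 min, and thallium flux is measured in kinetic reads before and after stimulation buffer. Rate constants are normalized to DMSO controls.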
* = called active by the depositor; i = inactive; ? = inconclusive; / = no result shown.

SMILES	KCNH2 3.1 inh	TRPV1 ag	TRPV1 PAM	KCNH2 WT inh
COC(=O)C(NC(=O)c1cccnc1Cl)C(C)C (stereo not drawn)	8	-1	6	-120*
CCN1CCc2nc3ccccc3c(C(=O)Nc3ccc(NC(C)=O)cc3)c2C1	-7	2	0	-6
CCCn1nc(NC(=O)COC)c2cc3cc(C)ccc3nc21	16	-3	?	/
CCCc1c(C)[nH]c2ccc(C(=O)O)cc2c1=S	4	-7	?	-82*
O=C(N/N=C/c1cc(Cl)ccc1O)C(=O)Nc1ccccc1OC(F)(F)C(F)F	-36	?	-1	-22
CC(=O)Nc1ccc(Sc2ncccc2C(=O)Nc2cc(Cl)cc(Cl)c2)cn1	-7	-1	8	-11
CCOCCCNC(=S)N(CCO)Cc1cc2cc3c(cc2[nH]c1=O)OCCO3	6	1	19	4
Cn1c(CCN2CCCCC2)nc2cc(NS(=O)(=O)c3ccc(F)cc3)ccc21	-89*	2	-6	-45
O=C(c1cccc(S(=O)(=O)N2CCc3ccccc32)c1)N1CCN(c2ccccc2)CC1	-35	-2	1	-9
O=C(Nc1ccccc1F)C(=Cc1sc(N2CCOCC2)nc1-c1ccccc1)C(=O)Nc1ccccc1F	-77*	9	10	-1
Clc1ccc(-c2nnc(CSc3nnc(-c4cccs4)n3Cc3ccccc3)o2)cc1	-86*	2	2	-125*
CCc1nnc(NC(=O)COC(=O)c2cc(OC)cc(OC)c2)s1	-5	/	/	-20
CC(C)c1ccc(NC(=O)CN2CCN(c3ccccn3)CC2)cc1	1	4	-4	-1
CC(O)(Cc1cccnc1)c1cccs1 (stereo not drawn)	6	/	/	18
Cc1ccc(S(=O)(=O)N2CCN(C(=O)COC(=O)CSc3ccc(C)c(C)c3)CC2)c(C)c1	-9	1	27	8
CC(=O)c1ccc(S(=O)(=O)N2CCN(c3ccnc4cc(Cl)ccc34)CC2)cc1	-98*	/	/	-123*
Cc1ccc(CCNC(=O)C2CC(=O)N(C3CCCCC3)C2)cc1 (stereo not drawn)	-6	-1	8	7
O=C(NCCc1ccc(O)c(O)c1)C1COc2ccccc2O1 (stereo not drawn)	1	89*	-32	-7
O=C(NCc1ccc(F)cc1)Nc1ccc(Cl)cc1	-4	80*	-11	-3
CCN(CC)Cc1cc(Nc2c3ccccc3nc3c4ccccc4n(C)c23)cc(CN(CC)CC)c1O	-1	/	/	-3
CC1CCC(N2CCN(c3ccc([N+](=O)[O-])cc3)CC2)CC1 (stereo not drawn)	-112*	3	-22	?
CC1CCN(CCCNC(=O)COc2cc(=O)n(C)c3ccccc23)CC1	-4	2	-4	13
COc1cc(C(=O)COC(=O)C2CCN(c3ccc(C(F)(F)F)cn3)CC2)ccc1OC(F)F	-79*	5	-12	-7
C[C@@]12C(=O)N(CC3CCCO3)CC(=O)N1[C@H]1c3cc(Cl)ccc3OC[C@@H]1[C@@H]2c1ccccc1 (stereo partly drawn)	-93*	/	/	3
c1ccc2c(c1)oc1c(NCCN3CCOCC3)ncnc12	-24	6	1	0
SMILES	KCNH2 3.1 inh	TRPV1 ag	TRPV1 PAM	KCNH2 WT inh
COc1cc(Cl)c(CN2CCC(CO)(CCOc3ccccc3)CC2)cc1OC	-94*	7	0	-74*
O=C(c1ccco1)N1CCN(S(=O)(=O)c2ccc(S(=O)(=O)NC3CC3)cc2)CC1	-83*	0	9	11
COc1ccc(CN(C)CC(O)COc2ccc(C(=O)c3ccccc3)cc2)c(OC)c1OC (stereo not drawn)	?	1	-13	-2
COc1cc2c(cc1OC)C(c1ccc(Cl)cc1)CC(=O)N2 (stereo not drawn)	-5	10	?	-14
O=C(CN1CCCCCC1)NCc1ccccc1	-4	1	-23	4
C/C(=N\Nc1cc(N2CCOCC2)nc(C)n1)c1cccc([N+](=O)[O-])c1	12	1	-4	3
COc1ccc(/C=N/NC(=O)c2ccoc2C)cc1CN1CCN(c2ccc(F)cc2)CC1	-110*	-5	10	-49
COc1ccccc1CC(O)CC1c2c(cc3c(c2OC)OCO3)CCN1C (stereo not drawn)	-1	/	/	23
COc1cccc(CCNC(=O)c2ccc(C#N)cc2)c1	/	?	-17	-2
CCOC(=O)c1ccc2[nH]c3c(c2c1)CCCC3C(=O)OCC (stereo not drawn)	15	12	-12	9
CS(=O)(=O)n1nc(-c2cccnc2)nc1NCc1ccccc1	-8	0	-9	-14
CC(C)C(NC(=O)c1ccccc1)C(=O)N1CCN(C/C=C/c2ccccc2)CC1 (stereo not drawn)	-8	6	-3	6
O=C(O)c1cc(-c2ccc(Cl)cc2)n(-c2ccccc2)n1	9	4	8	i
CCCSc1ccc(-c2nn(-c3ccccc3)cc2/C=C(/C#N)C(=O)N2CCOCC2)cc1	-9	101*	22	-3
N#Cc1c(N2CCN(C(=O)c3ccccc3Cl)CC2)nc(-c2ccccc2)c2c1CCCC2	-27	5	9	-283*
CC(=O)NC12CC3CC(C1)CC(C(=O)N1CCN(S(=O)(=O)c4ccccc4C#N)CC1)(C3)C2	15	/	/	14
CCCCN(C)C(=O)C1CCN(Cc2ccc(OCc3ccccc3)cc2)CC1	-75*	1	-5	30
COc1ccc(CCNC(=O)CCCOc2cccc(C)c2C)cc1OC	2	83*	13	-3
Cc1ccc(N2CCN(/N=C/c3c(C)nn(-c4ccccc4)c3Cl)CC2)cc1	-90*	0	7	/
COc1ccc(CCN(C)CC(O)COC(c2ccc(F)cc2)c2ccc(F)cc2)cc1OC (stereo not drawn)	-112*	3	-4	-144*
CC(NS(=O)(=O)c1cc(C(F)(F)F)ccc1Cl)C(=O)N(C)C1CCN(C)CC1 (stereo not drawn)	8	/	/	24
COc1cccc(OC)c1OCCCN1CCC(Cc2ccccc2)CC1	-70*	3	-32	-10
Cc1ccc(/C=C(\NC(=O)c2ccc(C)cc2)C(=O)NCCCn2ccnc2)cc1	-95*	-1	11	-94*
COC(CNC(=O)CCc1c(C)nc2c(c(C)nn2-c2ccc(C)cc2)c1C)OC	19	82*	-21	3
CC1CCN(c2ccc(C=O)o2)CC1	-196*	-4	-4	/
SMILES	KCNH2 3.1 inh	TRPV1 ag	TRPV1 PAM	KCNH2 WT inh
COc1ccc(CN2CCc3c([nH]c4ccccc34)C2)cc1Br	-11	0	2	16
CC1CCN(C(=O)c2ccc([N+](=O)[O-])o2)CC1	-72*	-1	2	-2
COc1ccc(CNC(=O)COC(=O)c2cc(C)oc2C)cc1	3	/	/	1
O=C(NC1CCN(Cc2ccc(Cl)cc2Cl)CC1)c1ccccc1	-84*	-2	7	-2
CN1CCN(CCc2nc3cc(NC(=O)COc4ccccc4)ccc3n2C)CC1	-6	-1	0	1
C[C@]12c3[nH]c4cc(-c5ccco5)ccc4c3CCN1C(=O)[C@@H](CC(=O)NCc1ccco1)C[C@@H]2C(=O)N1CCOCC1	-6	/	/	-4
